# Reference: PubChem BioAssay (NCATS)
# Results filed as inconclusive are left out. Where a call stands in place of a potency, no number is given. Active and inactive are the calls of the source. Calls come from the whole dose curve; as a rule, active = well fitted cell-killing curve with a large enough effect; inconclusive = small, poorly fitted or top-dose-only effect, or effect the other way; inactive = no such curve, though single readings can be large or run the other way.
# Test: Quantitative High-Throughput drug screen in 47 multiple myeloma cell lines against the NCATS MIPE library collection: KMS20_JCRB cell viability assay (AID 1918973)
# Settings: CellTiter-Glo ATP, 48 h; series mostly up to 45.8 µM
# Summary of the method: (§1)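 We plated 500 myeloma cells per well, pinned in MIPE 4.0 compounds, and incubated for 48 hours at 37C. ATP was then quantified with CellTiter-Glo, with DMSO and media-only wells defining 100% and 0%.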
# Note: nearly all actives have a fitted effect of over 45% in size.
# Potency is the fitted concentration of half-maximal effect.
row,Compound,Potency
1,CN(C)CCOC(c1ccccc1)c1ccccc1,18.7 µM (active)
2,CN(C)CCC=C1c2ccccc2C=Cc2ccccc21,14.8 µM (active)
3,COc1cc2nc(N(C)CCCNC(=O)C3CCCO3)nc(N)c2cc1OC (stereo unspecified),inactive
4,NCCS(=O)(=O)O,inactive
5,O=C(C1CCCCC1)N1CC(=O)N2CCc3ccccc3C2C1 (stereo unspecified),inactive
6,CN(C)C(=N)N=C(N)N,inactive
7,C[C@](N)(Cc1ccc(O)c(O)c1)C(=O)O,16.6 µM (active)
8,O=C(CCCN1CCC(O)(c2ccc(Cl)cc2)CC1)c1ccc(F)cc1,13.2 µM (active)
9,Cc1ccccc1N1C(=O)c2cc(S(N)(=O)=O)c(Cl)cc2NC1C (stereo unspecified),inactive
10,CC(CCc1ccc(O)cc1)NCCc1ccc(O)c(O)c1 (stereo unspecified),inactive
11,COc1ccc2c(c1)c(CC(=O)O)c(C)n2C(=O)c1ccc(Cl)cc1,9.35 µM (active)
12,Cc1cc(C(C)(C)C)cc(C)c1CC1=NCCN1,inactive
13,O=C1N(c2ccccc2)c2ccccc2C1(Cc1ccncc1)Cc1ccncc1,0.001 µM (active)

# Test: Quantitative High-Throughput drug screen in 47 multiple myeloma cell lines against the NCATS MIPE library collection: KMS26_JCRB cell viability assay (AID 1918975)
# Settings: KMS26 myeloma cells viability, CellTiter-Glo ATP, 48 h; series mostly up to 45.8 µM
# Summary of the method: as §1
row,Compound,Potency
1,CN(C)CCOC(c1ccccc1)c1ccccc1,inactive
2,NCCc1cnc[nH]1,inactive
3,CN(C)CCC=C1c2ccccc2C=Cc2ccccc21,6.62 µM (active)
4,Clc1ccc(C(c2ccccc2Cl)C(Cl)Cl)cc1 (stereo unspecified),18.7 µM (active)
5,NCCS(=O)(=O)O,inactive
6,COc1ccccc1OCCNCC(O)COc1cccc2[nH]c3ccccc3c12 (stereo unspecified),23.5 µM (active)
7,O=C(C1CCCCC1)N1CC(=O)N2CCc3ccccc3C2C1 (stereo unspecified),inactive
8,N[C@@H](Cc1c[nH]c2ccc(O)cc12)C(=O)O,inactive
9,CN1CCN(C2=Nc3cc(Cl)ccc3Nc3ccccc32)CC1,inactive
10,CS(=O)(=O)Nc1ccc([N+](=O)[O-])cc1Oc1ccccc1,18.7 µM (active)
11,C[C@H]1c2cccc(O)c2C(O)=C2C(=O)[C@]3(O)C(O)=C(C(N)=O)C(=O)[C@@H](N(C)C)[C@@H]3[C@@H](O)[C@@H]21,23.5 µM (active)
12,CN(C)C(=N)N=C(N)N,inactive
13,Nc1nnc(-c2cccc(Cl)c2Cl)c(N)n1,inactive
14,Cc1ccccc1N1C(=O)c2cc(S(N)(=O)=O)c(Cl)cc2NC1C (stereo unspecified),inactive
15,CN1CCN2c3ccccc3Cc3ccccc3C2C1 (stereo unspecified),26.4 µM (active)
16,Cc1cc(C(C)(C)C)cc(C)c1CC1=NCCN1,inactive
17,Fc1ccc([C@@H]2CCNC[C@H]2COc2ccc3c(c2)OCO3)cc1,inactive
18,O=C1N(c2ccccc2)c2ccccc2C1(Cc1ccncc1)Cc1ccncc1,37.2 µM (active)
